The list is not random: actives were taken first. Their share in the collection is about 7.4%.
p53 reactivation: re-activators of mutant p53 | H1299 p53-A138V BP100-luciferase reporter, luminescence, 24 h | Potency, µM (titrated, usually from 92.2 µM), for the others: at the highest dose activity change, positive = activation, hits mostly activators | 0.063% of 320,000 active | AID 504706; further: % of control where 0% means no effect; nearly all actives have a fitted effect of over 45% in size
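H1299 (p53-null), stable ts p53-A138V + BP100-Luc; 1000 cells/well, Opti-MEM/10% FBS; cpd 4 pt, 1:5; 24 h, 37 deg C, 5% CO2; detection reagent 10 min RT; luminescence.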
ELG1 genotoxic: induces genotoxicity in HEK293T cells with luciferase-tagged ELG1; HEK293T ELG1-luciferase reporter, luminescence, 16 h; Potency, µM (highest dose often 46 µM), for the others: at the top dose activity change, positive = activation, usual class: activators; 1.3% of 330,000 active; further: % of control where 0% means no effect; nearly all actives have a fitted effect of over 60% in size
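Luminescence read-out: rising ELG1-luciferase signal, reflecting elevated ELG1 protein under genetic stress, flags genotoxic compounds. Cells were treated for 16 hr at 37 °C before ONE-Glo detection.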
FLuc modulator: firefly luciferase modulation, counter-screen for miR-21 project; P08659; purified FLuc, Km substrates, luminescence inhibition; Potency, µM (doses to about 57.5 µM), for the others: at the top dose activity change, negative = inhibition, usual class: inhibitors; 6.9% of 360,000 active; AID 588342;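 further: plate controls were vehicle for no effect and reference inhibitor for full effect; nearly all actives have a fitted effect of over 55% in size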
Target sequence (P08659 whole entry, looked up): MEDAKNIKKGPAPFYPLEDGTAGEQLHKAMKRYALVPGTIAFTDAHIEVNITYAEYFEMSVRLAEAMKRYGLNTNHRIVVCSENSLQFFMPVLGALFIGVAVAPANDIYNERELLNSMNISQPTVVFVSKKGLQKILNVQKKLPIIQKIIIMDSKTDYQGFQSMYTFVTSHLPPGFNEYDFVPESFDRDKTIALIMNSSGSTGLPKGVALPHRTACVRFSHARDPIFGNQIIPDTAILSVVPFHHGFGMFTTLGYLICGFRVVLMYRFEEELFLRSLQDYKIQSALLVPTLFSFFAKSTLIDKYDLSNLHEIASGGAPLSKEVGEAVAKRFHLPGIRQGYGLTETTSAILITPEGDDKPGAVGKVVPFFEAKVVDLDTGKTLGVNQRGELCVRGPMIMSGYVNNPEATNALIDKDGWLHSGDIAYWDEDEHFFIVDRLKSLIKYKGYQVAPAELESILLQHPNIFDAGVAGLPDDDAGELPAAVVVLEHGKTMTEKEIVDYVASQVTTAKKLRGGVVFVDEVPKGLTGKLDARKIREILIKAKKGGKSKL
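Biochemical qHTS of compounds, final roughly 60 µM downward over six points, against 10 nM purified firefly luciferase using Km concentrations of substrates (10 uM D-luciferin, 10 uM ATP) in Tris acetate pH 7.5 buffer; luminescence output.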
SMN2 splice enh: SMN2 splice variant enhancement; HEK293 SMN2-luciferase splicing reporter, luminescence, 30-36 h; Potency, µM (highest dose often 46.1 µM), without a hit: at the top dose activity change, positive = activation, actives largely listed as activators; 2.8% of 210,000 active; AID 1458; further: % of control where 0% means no effect; nearly all actives have a fitted effect of over 55% in size
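HEK293 cells carry an SMN2 […]–luciferase reporter in which exon 7 inclusion puts luciferase in frame. Cells were plated 10-12 h before compound addition, then incubated 30-36 h at 37C. ONE-Glo luminescence was read; sodium butyrate at 4.5 mM final served as control.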
NPC1 promoter act: NPC1 promoter activation | Huh7 NPC1 promoter luciferase reporter, 24 h | 2.4% of 320,000 active | Potency, µM (doses to about 9.22 µM), for the others: at the highest dose activation, actives largely listed as activators; further: % of control where 0% means no effect; nearly all actives have a fitted effect of over 60% in size
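Luminescence from an NPC1 promoter-driven luciferase reporter in stably transfected Huh7 cells was measured after 24 h compound treatment at 37 °C, followed by 10 min ambient incubation with luciferase detection reagent.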
Rab9 promoter act: Rab9 promoter activation; 2.8% of 320,000 active; Potency, µM (series often up to 9.22 µM), for the others: top-dose activation, negative = inhibition, usual class: activators; Huh7 Rab9 promoter-luciferase reporter, luminescence, 24 h; AID 485297; further: % of control where 0% means no effect; nearly all actives have a fitted effect of over 60% in size
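Promoter activation is measured as luciferase luminescence in Huh7 cells stably transfected with a Rab9 promoter–luciferase construct, following 24 h compound exposure at 37 °C and 10 min reagent incubation at ambient temperature.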
Numbers without * were called inactive; ? = inconclusive; nt = not tested or not shown; [ ] = another dose, or the depositor's remark. The call rests on the fitted dose curve; in most records, active means well fitted curve in the direction sought with a large enough effect; inconclusive means small, poorly fitted or top-dose-only effect, or another doubt; inactive means no such curve, though single readings can be large; an effect the other way counts as inactive or inconclusive. Potency means the concentration at half of the fitted maximal effect.

SMILES	p53 reactivation	ELG1 genotoxic	FLuc modulator	SMN2 splice enh	NPC1 promoter act	Rab9 promoter act
COc1cc2cc(C(=O)N/N=C/c3ccccc3Cl)[nH]c2cc1OC	-4.6%	-4.9%	16.9µM*	nt	-4.5%	-3.2%
Oc1ccccc1-c1nc2c3ccccc3c3ccccc3c2[nH]1	5.4%	-4.5%	?	nt	?	?
CSc1nc2ccc(NC(=O)c3cc4ccccc4o3)cc2s1	?	?	1.07µM*	nt	1.58µM*	2.51µM*
O=C(c1cc(COc2c(F)cccc2F)on1)N1CCN(C2CCCCC2)CC1	-0.1%	-2.8%	1.3%	nt	-2.0%	-8.9%
Cc1cc(O)c(/C=N/Nc2ccccc2Cl)c(=O)o1	12.7%	?	?	-1.4%	?	29.8%
COc1ccccc1NC(=O)CSc1ccc(-c2ccc(-n3ccnc3)cc2)nn1	-1.1%	?	?	nt	-0.1%	-4.9%
O=C(OCC(=O)N1CCOCC1)c1ccc2ccccc2c1O	?	?	16.9µM*	nt	3.16µM*	3.98µM*
O=C(/C=C/c1ccccc1)NC(=S)Nc1ccccc1	-2.5%	5.2%	?	nt	2.6%	4.2%
COc1cccc(C(=O)NCC2CCCO2)c1 (stereo not given)	4.8%	11.0%	-3.7%	19.5%	5.2%	-3.9%
CC/C=C\C/C=C\C/C=C\C/C=C\C/C=C\C/C=C\CCC(=O)NCC(=O)O	nt	nt	nt	4.6%	nt	nt
Cc1ccc(-n2nc3c(=O)n(CC(=O)Nc4ccccc4F)nc(C)c3c2C)c(C)c1	nt	nt	-11.3%	-27.7%	nt	nt
CC(=O)c1sc(NC(=O)c2oc3ccc(F)cc3c2C)nc1C	nt	18.2%	1.9µM*	nt	2.24µM*	2.82µM*
COc1cccc(C(=O)Nc2cccc(OCC(=O)c3ccccc3)c2)c1	-3.1%	-14.7%	12µM*	-16.6%	2.0%	1.8%
COc1ccc2c(c1)O[C@@H](c1ccc3c(c1)OCO3)[C@H](OC(=O)NCc1ccc3c(c1)OCO3)C2=O	nt	nt	nt	6.4%	nt	nt
Cc1cc(C)c(C#N)c(SCc2nnc(-c3ccccc3[N+](=O)[O-])o2)n1	-0.4%	2.59µM*	21.3µM*	1.12µM*	1.41µM*	3.16µM*
Cc1nc2c(-c3ccccc3)c[nH]n2c(=O)c1Cc1ccccc1	-2.7%	1.4%	26.9µM*	-60.0%	7.9%	?
COc1ccccc1CNC(=O)c1ccc(-c2nc(CS(=O)(=O)c3ccc(C)cc3)c(C)o2)cc1	nt	nt	-4.2%	nt	nt	nt
NCCCCCCN	nt	nt	nt	-6.3%	nt	nt
O=C(Nc1nc2ccc([N+](=O)[O-])cc2s1)c1ccco1	?	-10.4%	2.13µM*	3.55µM*	1.58µM*	0.794µM*
O=C(Nc1ccc2nc(SCC(=O)N3CCCC3)sc2c1)c1ccc(Br)cc1	nt	nt	-12.0%	nt	nt	nt
CC(C)(C)c1ccc(/C=C/C(=O)Nc2ccncc2)cc1	20.6%	15.5%	4.78µM*	-12.6%	0.0%	0.9%
O=C(COc1ccc2oc(-c3ccccc3)cc(=O)c2c1)NCc1ccco1	11.2%	15.6%	2.39µM*	-26.6%	6.0%	?
O=c1c2c(nc3cc(-c4ccc(F)cc4)[nH]n13)CCC2	?	18.4µM*	8.49µM*	7.08µM*	2.51µM*	3.16µM*
CC(=O)Nc1nonc1NC(=O)c1ccc(C(C)(C)C)cc1	?	19.2%	?	?	?	3.55µM*
C=C(C)CNC(=O)c1ccc2nc(Cc3ccc(OC)cc3)oc2c1	1.2%	?	10.7µM*	nt	2.24µM*	2.82µM*
COc1ccccc1CN1CC[C@@]2(CCCN(C(C)=O)C2)C1	nt	nt	nt	2.7%	nt	nt
COc1cc(CNc2ccc3[nH]c(=O)[nH]c3c2)cc(Cl)c1OCc1ccc(F)cc1	nt	nt	-4.3%	nt	nt	nt
COc1ccccc1CC(=O)NCc1csc(-c2cccs2)n1	-4.6%	16.1%	16.9µM*	nt	?	?
CCN(C(=O)c1nn(-c2ccc(C)cc2)c(=O)c2c1c1ccccc1n2C)c1ccc(F)cc1	nt	nt	-0.9%	0.1%	nt	nt

From PubChem
